{
  "source": "PubChem BioAssay AID504834",
  "about": "(National Center for Advancing Translational Sciences (NCATS), 2011)",
  "note": "The campaign covered roughly 320,000 compounds. About 22,000 (6.9%) were called active. Where a call stands in place of a potency, no number is given. About 27% were inconclusive and are not listed. The call rests on the fitted dose curve; in most records, active means well fitted inhibition curve with a large enough effect; inconclusive means small, poorly fitted or top-dose-only effect, or another doubt; inactive means no such curve, though single readings can be large or run the other way. Only a selection was taken, and actives are over-represented in it overall. Potency means the concentration at half of the fitted maximal effect.",
  "data": [
    {"experiment": "Primary qHTS for delayed death inhibitors of the malarial parasite plastid, 96 hour incubation", "conditions": "P. falciparum luciferase reporter growth; series mostly up to 28.7 µM", "how_it_was_run": "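P. falciparum expressing integrated firefly luciferase, in erythrocytes at 2% hematocrit, 0.05% parasitemia, incubated with compounds 96 h at 37 C, 5% CO2. Growth inhibition read as loss of luminescence; two-generation exposure targets delayed-death apicoplast inhibitors.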", "values": [
      {"smiles": "S=C(NCc1ccco1)NCc1ccccc1Cl", "Potency": "inactive"},
      {"smiles": "Cc1ccc(-c2nc(-c3cccnc3)sc2CC(=O)Nc2ccc(C)c(Cl)c2)cc1", "Potency": "11.7 µM (active)"},
      {"smiles": "CC(=O)Nc1ccc(SC[C@H](Cc2ccccc2)N2CC[C@@H](C)CCC2=O)cc1", "Potency": "3.29 µM (active)"},
      {"smiles": "C/C(=N/NC(=O)c1ccc(Br)o1)c1ccc(C)o1", "Potency": "inactive"},
      {"smiles": "COc1cc(NC(=O)NCC2CCN(Cc3ccc(C)cc3)CC2)cc(OC)c1OC", "Potency": "10.4 µM (active)"},
      {"smiles": "Cc1nc([N+](=O)[O-])cn1CC(=O)Nc1ccc(Cl)cc1", "Potency": "inactive"},
      {"smiles": "Cn1c(=O)c2c(ncn2CCc2ccccc2)n(C)c1=O", "Potency": "inactive"},
      {"smiles": "COc1cccc(N2C(=O)C3CCCN3C2c2ccc(F)cc2)c1", "note": "(stereo not drawn)", "Potency": "10.4 µM (active)"},
      {"smiles": "CC(NS(=O)(=O)c1ccccc1)c1n[nH]c(=S)n1-c1ccccc1", "note": "(stereo not drawn)", "Potency": "inactive"},
      {"smiles": "Cc1cccc(C(=O)Nc2ccc(Oc3cnccn3)cc2)c1", "Potency": "inactive"},
      {"smiles": "C=CCn1c(SCC(=O)c2ccc(Br)cc2)nnc1C(C)NC(=O)Cc1ccc(OC)cc1", "note": "(stereo not drawn)", "Potency": "inactive"},
      {"smiles": "COc1ccc(NC(=O)CN(C)C(=O)c2ccc(COc3ccccc3)o2)cc1", "Potency": "inactive"},
      {"smiles": "COc1ccccc1N1CCN(C(=O)CCS(=O)(=O)c2ccc3c(c2)NC(=O)C(C)S3)CC1", "note": "(stereo not drawn)", "Potency": "inactive"},
      {"smiles": "CC(=O)OC(C(=O)NCCc1ccccc1)c1cccnc1", "note": "(stereo not drawn)", "Potency": "inactive"},
      {"smiles": "CC1CCN(C(=O)COC(=O)c2cc(S(=O)(=O)N3CCOCC3)ccc2Cl)CC1", "Potency": "inactive"},
      {"smiles": "c1cc(-c2nn[nH]n2)ccc1CN1CCCCC1", "Potency": "inactive"},
      {"smiles": "CC(=O)N1CC[n+]2c(-c3ccc([N+](=O)[O-])cc3)csc21", "Potency": "inactive"},
      {"smiles": "CCOc1ccc(S(=O)(=O)N2CCC(C(=O)OCc3ccc(OC)cc3)CC2)cc1", "Potency": "inactive"},
      {"smiles": "COc1ccc(NC(=S)N2CCC(NC(=O)c3cccc(F)c3)CC2)cc1", "Potency": "inactive"},
      {"smiles": "CC(C)c1ccc(C2C(C(=O)c3ccco3)=C(O)C(=O)N2CC2CCCO2)cc1", "note": "(stereo not drawn)", "Potency": "inactive"},
      {"smiles": "COc1cc(NC(=O)c2cncc(-c3ccc(C#N)cc3)c2)cc(C(=O)Nc2cccc(C(F)(F)F)c2)c1", "Potency": "6.57 µM (active)"},
      {"smiles": "O=C(O)/C=C\\C(=O)Nc1ccc(OCc2ccccc2)cc1", "Potency": "4.15 µM (active)"},
      {"smiles": "CN(Cc1ccccc1)C(=O)c1ccc(NC2=NC3CS(=O)(=O)CC3S2)cc1", "note": "(stereo not drawn)", "Potency": "inactive"},
      {"smiles": "Cc1c(C(=O)N/N=C/c2ccccc2)[nH]c2c([N+](=O)[O-])cccc12", "Potency": "inactive"},
      {"smiles": "S=C(NCc1ccc(Cl)cc1)NC12CC3CC(CC(C3)C1)C2", "Potency": "11.7 µM (active)"},
      {"smiles": "CCn1c(=O)c(=O)n(CC)c2cc(N3CCCCC3)c(NC(=O)c3ccc(Cl)cc3)cc21", "Potency": "inactive"},
      {"smiles": "CC(C)(C)c1ccc(SCCc2ccncc2)cc1", "Potency": "inactive"},
      {"smiles": "Cn1cc(S(=O)(=O)Nc2ccc(Cl)cc2Cl)c(=O)n(C)c1=O", "Potency": "inactive"},
      {"smiles": "CCOC(=O)N1CCN(C(=O)c2ccccc2N(Cc2ccccc2)S(=O)(=O)c2ccc(OC)cc2)CC1", "Potency": "inactive"},
      {"smiles": "Cc1ccc(CNC(=O)C2CCN(S(=O)(=O)c3ccc4nc5c(c(C(=O)O)c4c3)CC(C)CC5)CC2)cc1", "note": "(stereo not drawn)", "Potency": "inactive"},
      {"smiles": "COC(=O)CNC(=O)c1ccccc1F", "Potency": "inactive"},
      {"smiles": "Cc1ccc(S(=O)(=O)NCCC(=O)NC2CCN(Cc3ccccc3)CC2)cc1", "Potency": "inactive"},
      {"smiles": "O=C(c1cccs1)N1CCN(Cc2ccc3c(c2)OCO3)CC1", "Potency": "inactive"},
      {"smiles": "COc1ccccc1N1CCN(C(=O)CSc2ncnc3c2cnn3-c2ccc(C)c(C)c2)CC1", "Potency": "inactive"},
      {"smiles": "COc1cccc2c1OCC1COc3c(c(=O)n(C)c(=O)n3C)C21", "note": "(stereo not drawn)", "Potency": "inactive"},
      {"smiles": "Cc1ccc2[nH]c(=O)c(-c3nc4c(C)cccn4c3NCc3ccco3)cc2c1", "activity change, negative = inhibition": "10.9% [at 5.75 µM] (inactive)"},
      {"smiles": "COc1cccc(N(CC(=O)NCc2ccccc2)C(=O)CCC(=O)Nc2nccs2)c1", "Potency": "inactive"},
      {"smiles": "O=C(Nc1ncccc1O)c1ccc(C(=O)c2ccccc2)cc1", "Potency": "0.928 µM (active)"},
      {"smiles": "Cc1c(CC(=O)NCC(=O)NCC(=O)O)c(=O)oc2cc3oc4c(c3cc12)CCCC4", "Potency": "inactive"},
      {"smiles": "Cc1cccc(N2CCN(c3ccc(C(N)=O)cc3[N+](=O)[O-])CC2)c1C", "Potency": "inactive"},
      {"smiles": "O=c1c2ccccc2c(-c2ccccc2)nn1Cc1ccccc1", "Potency": "inactive"},
      {"smiles": "CCCCN(CC)C(=O)c1ccc2c(c1)OCO2", "Potency": "inactive"},
      {"smiles": "Cc1nc2ccccc2cc1C(=O)N/N=C/c1ccc([N+](=O)[O-])cc1", "Potency": "inactive"},
      {"smiles": "CCCn1c(C2CCCN2c2nc(-c3ccc(C)cc3)cs2)nc2cc(Cl)c(N3CCCCC3)cc21", "note": "(stereo not drawn)", "Potency": "3.29 µM (active)"},
      {"smiles": "Cc1cccc(C)c1NC(=O)CNC(=O)c1c(C)nn(-c2ccccc2)c1C", "Potency": "inactive"},
      {"smiles": "O=c1cc(-c2ccccc2)nc(N2CCCCC2)[nH]1", "Potency": "inactive"},
      {"smiles": "C=CCOc1ccc(/C=C/C(=O)OC(C)C(=O)Nc2ccc(NC(C)=O)cc2)cc1", "note": "(stereo not drawn)", "Potency": "inactive"},
      {"smiles": "CCOC(=O)c1cc(=O)c2ccc(OCc3ccccc3)cc2o1", "Potency": "inactive"},
      {"smiles": "Cn1nc(C(F)(F)F)cc1C(=O)O", "Potency": "inactive"},
      {"smiles": "CC(=O)N1CCc2c(sc(NC(=O)CCS(=O)(=O)c3ccc(C)cc3)c2C(N)=O)C1", "Potency": "inactive"},
      {"smiles": "O=C(c1ccc(F)c(S(=O)(=O)N2CCOCC2)c1)N(CCc1ccccc1)Cc1ccccc1", "Potency": "2.62 µM (active)"},
      {"smiles": "COc1ccc(CCNc2cc(C)nc3c(-c4ccc(Cl)cc4)c(C)nn23)cc1OC", "Potency": "10.4 µM (active)"},
      {"smiles": "CN(C)CCN(C(=O)CN1C(=O)c2ccccc2C1=O)c1nc2cc3c(cc2s1)OCCO3", "Potency": "inactive"},
      {"smiles": "O=C(/C=C/c1ccc(OCc2c(F)cccc2Cl)cc1)N1CCOCC1", "Potency": "10.4 µM (active)"},
      {"smiles": "C=CCN1CC(C)/C(=N\\O)CC1C", "note": "(stereo not drawn)", "Potency": "inactive"},
      {"smiles": "C=CCn1c(COc2ccccc2F)nnc1SCC(=O)N1CC(=O)Nc2ccccc21", "Potency": "8.28 µM (active)"},
      {"smiles": "O=C(COc1ccc(S(=O)(=O)N2CCCCC2)cc1)NCc1ccccn1", "Potency": "inactive"},
      {"smiles": "COc1cc(NS(=O)(=O)c2ccc(NC(=S)NC(=O)c3ccccc3)cc2)nc(OC)n1", "Potency": "inactive"},
      {"smiles": "O=c1[nH]c(NCCO)nnc1Cc1ccc(Cl)cc1", "Potency": "inactive"},
      {"smiles": "COc1ccccc1CCC(=O)NNC(=O)c1ccncc1", "Potency": "inactive"},
      {"smiles": "COc1ccc2[nH]c(C)c(CCN(Cc3cccs3)C(=S)Nc3ccccc3OC)c2c1", "Potency": "13.1 µM (active)"},
      {"smiles": "CCOc1ccc(OCC(=O)Nc2c3c(nn2C(C)(C)C)CS(=O)(=O)C3)cc1", "Potency": "inactive"},
      {"smiles": "COc1cc(C2C(C#N)=C(C)NC3=C2C(=O)CC(C)(C)C3)ccc1O", "note": "(stereo not drawn)", "Potency": "inactive"}
    ]}
  ]
}
